# In the supplement of paper PMC6555819:
# Columns and labels:
# Test in all cases: PBM binding z-score (relative to random genomic background probes); higher = stronger binding; sequences stand for … in GC…GCGATTGACAGCGTAGAATGAAGG
# [1] = tested on: FXR:RXRa (NR concentration 270 nM, RXRa partner concentration 90 nM)
# In short: (§1)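 Ligand-free nuclear receptor dimers were bound for 1 h to custom Agilent 4×180K protein-binding microarrays. Detection used antibodies against each partner (one per run). Binding z-scores rest on regression-normalized fluorescence, with random background probes as the reference.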
# [2] = tested on: LXRa:RXRa (NR concentration 270 nM, RXRa partner concentration 90 nM)
# In short: as §1
# [3] = tested on: LXRa homodimer (NR concentration 270 nM)
# In short: as §1
# [4] = tested on: LXRb:RXRa (NR concentration 270 nM, RXRa partner concentration 90 nM)
# In short: as §1
# [5] = tested on: LXRb homodimer (NR concentration 270 nM)
# In short: as §1
# [6] = tested on: PPARa:RXRa (NR concentration 270 nM, RXRa partner concentration 90 nM)
# In short: as §1
# [7] = tested on: PPARg:RXRa (NR concentration 180 nM, RXRa partner concentration 90 nM)
# In short: as §1
# [8] = tested on: PPARg:RXRa 270nM:90nM, anti-RXR (NR concentration 270 nM, RXRa partner concentration 90 nM)
# In short: as §1
# [9] = tested on: PPARg:RXRa 30nM:10nM, anti-RXR (NR concentration 30 nM, RXRa partner concentration 10 nM)
# In short: as §1
# [10] = tested on: PPARg:RXRa 90nM:30nM, anti-RXR (NR concentration 90 nM, RXRa partner concentration 30 nM)
# In short: as §1
# [11] = tested on: PPARg:RXRa DBDmut IVT, anti-RXR (DBD mutation: RXRa K156A/R161A, NR concentration 270 nM, RXRa partner concentration 90 nM)
# In short: as §1
# [12] = tested on: PPARg:RXRa IVT, anti-PPARg (NR concentration 270 nM, RXRa partner concentration 90 nM)
# In short: as §1
# [13] = tested on: PPARg DBDmut:RXRa IVT, anti-PPARg (DBD mutation: PPARg1 K132A/R137A, NR concentration 270 nM, RXRa partner concentration 90 nM)
# In short: as §1
# [14] = tested on: PPARg DBDmut IVT, anti-PPARg (DBD mutation: PPARg1 K132A/R137A, NR concentration 270 nM)
# In short: as §1
# [15] = tested on: PPARg homodimer (NR concentration 180 nM)
# In short: as §1
# [16] = tested on: PXR:RXRa (NR concentration 270 nM, RXRa partner concentration 90 nM)
# In short: as §1
# [17] = tested on: PXR homodimer (NR concentration 270 nM)
# In short: as §1
# [18] = tested on: RARa:RXR (NR concentration 270 nM, RXRa partner concentration 90 nM)
# In short: as §1
# [19] = tested on: RARa homodimer (NR concentration 270 nM)
# In short: as §1
# [20] = tested on: RARb:RXRa (NR concentration 270 nM, RXRa partner concentration 90 nM)
# In short: as §1
Sequence,PBM binding z-score [1],PBM binding z-score [2],PBM binding z-score [3],PBM binding z-score [4],PBM binding z-score [5],PBM binding z-score [6],PBM binding z-score [7],PBM binding z-score [8],PBM binding z-score [9],PBM binding z-score [10],PBM binding z-score [11],PBM binding z-score [12],PBM binding z-score [13],PBM binding z-score [14],PBM binding z-score [15],PBM binding z-score [16],PBM binding z-score [17],PBM binding z-score [18],PBM binding z-score [19],PBM binding z-score [20]
GCATATAGGTAATCCAAGGTGAAAGTCCGATTGT,2.37,2.66,0.0628,0.738,-0.267,1.76,1.15,1.24,0.358,0.949,4.62,3.17,0.831,0.665,1.03,0.638,0.241,1.53,0.647,0.51
TCGAGTAGGTTAGTCGGGGCATTCCGCCAACATA,0.02,0.121,-0.495,0.444,-0.721,0.661,-0.328,0.877,1.07,0.912,2.34,2,-0.206,-0.88,-0.0815,0.0285,-0.57,0.175,-0.691,0.585
ATCTCTAGGAAAAGTTCAGTGAAAGATCGATAGA,0.71,1.22,0.761,0.737,0.622,0.611,0.521,1.56,0.619,1.36,-0.273,0.00412,1.12,0.44,0.701,1.43,1.46,0.476,1.52,2.17
AGAATGAGGTTATGATCAGGGAAACAGAATACAT,1.66,1.52,-0.0293,1.41,-0.275,2.83,1.86,1.65,1.17,1.03,1.69,2.07,1.68,0.713,0.605,1.02,0.186,1.6,0.566,1.42
CCTAGCAGGCCAGGGTGACTCAAGCATTTCGCTT,-0.306,-0.411,-0.589,-0.526,-1.43,0.023,-0.26,-0.0399,-0.987,-0.126,0.555,0.0938,-1.83,-1.19,-0.646,-0.537,-0.777,-0.0885,-0.299,0.148
CATACAGGGTCAGCTCGGCCAGAGTAGGGACGGC,4.13,2.91,-0.117,2.06,0.463,3.97,2.99,2.64,0.565,1.72,0.771,2.11,1.08,0.134,0.989,2.02,0.0599,2.97,0.394,4
CAAACTAGGTCAAGAGGTGAAAGTCCGCTTCCCG,5.13,3.89,0.764,2.66,0.24,5.8,8.82,7.36,5.81,7.88,8.11,8.63,5.95,5.05,5.72,2.72,0.369,4.83,1.4,4.54
CGTCCACGGTCAATGCTAGGTCAGTGAAAGCATT,0.638,1.1,0.946,0.337,-0.956,0.778,-0.0965,0.186,-0.646,-0.669,0.573,1.02,-0.899,-1.45,0.415,0.201,-0.388,1.17,-0.504,3.16
TCTAGTTGGTCACGGAGGTCACGCACGACGGGTA,3.96,4.14,2.94,3.75,0.74,4.54,4.03,4.7,3.7,4.38,2.9,4.62,1.18,2.02,3.23,4.93,1.26,5.23,1.73,4.33
ACTCAGAGGACAAAGGTCAGAGCTACGCCAGTGA,4.51,4.87,1.72,3.52,0.532,5.3,7.56,7.42,5.13,7.46,1.49,3.79,-0.0394,-0.208,3.47,4.07,0.501,5.53,1.81,4.71
TCTATTAGTTGAAGGGTAACCGACGAGTCCGTTT,1.06,1.12,0.425,1.17,0.781,1.35,0.607,2.8,4.16,3.37,2.52,0.636,0.556,0.761,1.56,1.03,0.714,1.09,1.6,0.96
TCATATAGGTAAAGGTGAATGTCGAACGATATGA,0.972,1.33,-0.151,1.19,-0.0794,2.99,4.24,4.23,4.36,4.59,3.9,4.33,0.991,1.7,1.02,0.695,0.181,1.46,0.501,1.87
GCTGCTAGGTAAACTGATGGTCAGCTAAAGCTCG,-0.373,-0.492,-0.956,-0.723,-0.701,-0.566,-0.301,-0.644,-0.739,-0.98,0.994,0.0303,-1.25,-0.794,-1.08,-0.636,-0.67,-0.68,-1.2,-0.155
TGTCAAAGTTCAAAGGTAACGCAAGTATCCACAC,7.39,6.39,4.52,4.83,1.75,6.18,9.31,8.11,5.51,7.89,0.302,4.95,0.987,0.888,3.82,6.07,4.47,7.09,1.84,5.19
TCATATAGGTAATACAGGTGAAAGTCGGCATCTA,1.2,1.54,0.569,1.2,0.365,2.06,1.67,2.61,4.12,3.5,4.2,3.48,1.31,1.86,1.33,0.888,0.728,1.34,1.98,0.83
TCTTGTGGATCAACAGGAGGTTAAGAAAGATCGA,0.0119,1.31,-0.115,0.808,-0.625,1.19,0.00768,1.18,2.49,1.87,1.35,0.812,0.186,1.07,0.476,0.621,-0.304,0.932,-0.244,0.59
CGTCAAAGTTCAAGGGAACGTAACAGAAAGCAGC,6.3,5.44,2.42,3.12,0.895,4.42,3.85,4.64,1.76,3.48,0.445,1.36,0.481,1.2,2.69,3.89,2.32,3.09,1.28,5.11
TCATATCGGTAAACAGGTGAAAGTCCGTAAGTTA,0.957,0.857,0.341,0.799,0.0218,1.89,1.04,2.91,4.03,3.5,2.55,2.3,0.278,0.853,0.999,0.657,0.286,0.933,1.19,0.764
CATACAGGGTCAGCTAGGCAAGAGTAGGGACGGC,4.09,2.76,-0.331,1.96,0.0161,4.34,3.37,3.02,0.458,1.77,0.883,2.27,0.128,0.564,1.62,1.97,-0.336,2.62,0.47,3.91
TGAATGAGGTTATAAGACCAGGGAACGTTGCAAA,1.42,1.55,-0.275,0.883,-0.347,2.44,1.25,1.65,0.679,1.33,1.18,1.75,0.985,0.561,0.257,0.794,-0.0148,1.33,0.0796,1.29
TCTCTTAGTTGAAGGGCAACCGACGAGTCCGTTT,0.776,1.01,0.193,0.945,0.697,1.06,-0.252,2.02,3.7,3.13,2.62,0.645,0.259,0.537,0.739,0.86,0.261,0.472,0.622,1.63
ATATGTAGGTTACATCCGGGCCATTCAGGCTATG,0.546,2.67,0.422,1.05,0.287,3.13,5.08,4.09,1.51,3.05,7.19,7.09,3.74,3.02,0.583,0.633,0.119,0.816,0.221,1.15
ATCCCTAGGTAAGACTCAGTTCAGTGAAGAACGC,0.273,0.364,0.479,0.29,0.516,-0.0282,0.0747,-0.195,-0.259,-0.0563,0.0897,-0.242,-0.265,0.674,0.578,1.06,1.32,0.256,0.532,0.244
CCCACTGGGCCATCAGGTCATTGATATCAACGTT,1.16,1.11,1.5,1.63,-0.17,2.74,2.87,3.57,1.18,2.86,3.84,5.07,0.243,0.0844,2.19,1.57,0.893,1.95,0.424,2.04
CGTCCAAGGTCAAATGTCAGTGAAGAGATGACGG,7.54,5.76,1.47,4.6,2.22,6.09,6.34,6.37,3.35,5.7,3.67,4.11,0.495,-0.392,2.49,4.82,1,5.67,0.72,5.38
GCTAGTTGGTCAGTAAAAGGTCAAACACCGGTCG,3.88,5.14,6.12,4.91,1.54,4.71,2.68,4.45,2.84,4.37,1.17,2.62,-0.0315,0.251,4.94,5.21,1.94,6.29,1.53,4.13
